Cruzain Triton: cruzain (T. cruzi) inhibition with detergent | P25779 | purified cruzain, Z-FR-AMC fluorescence, 0.01% Triton | Potency, µM, for the others: max response, negative = inhibition, most hits filed as inhibitors | 200,000 compounds, 0.43% hits | AID 1478;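 note: plate controls were neutral wells for no effect and buffer without enzyme for full effect; nearly all actives have a fitted effect of over 40% in size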
Target sequence (P25779 123-467 limits assumed): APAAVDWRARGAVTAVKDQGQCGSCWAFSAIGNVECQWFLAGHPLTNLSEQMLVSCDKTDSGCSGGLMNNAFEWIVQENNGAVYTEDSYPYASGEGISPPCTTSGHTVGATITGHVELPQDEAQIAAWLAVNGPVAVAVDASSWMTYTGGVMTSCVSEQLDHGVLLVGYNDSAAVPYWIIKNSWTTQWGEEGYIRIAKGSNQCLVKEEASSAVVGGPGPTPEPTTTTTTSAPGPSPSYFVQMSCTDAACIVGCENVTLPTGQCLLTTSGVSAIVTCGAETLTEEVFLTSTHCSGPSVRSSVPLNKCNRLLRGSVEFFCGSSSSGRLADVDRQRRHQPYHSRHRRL
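Compounds were screened in titration against cruzain (1.5 nM) with 0.01% Triton X-100 to counter colloidal aggregation. Activity was the AMC fluorescence increase over 60 s after adding 2 uM Z-FR-AMC at pH 5.5.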
FBPA Giardia inh: Giardia lamblia aldolase inhibition. A8B2U2. purified Giardia FBPA. Potency, µM (top dose mostly 59.6 µM), without a hit: at the highest dose activity, negative = inhibition, hits mostly inhibitors. 290,000 compounds, 0.71% hits. AID 2451; note: nearly all actives have a fitted effect of over 55% in size
Target sequence (A8B2U2 whole entry, looked up): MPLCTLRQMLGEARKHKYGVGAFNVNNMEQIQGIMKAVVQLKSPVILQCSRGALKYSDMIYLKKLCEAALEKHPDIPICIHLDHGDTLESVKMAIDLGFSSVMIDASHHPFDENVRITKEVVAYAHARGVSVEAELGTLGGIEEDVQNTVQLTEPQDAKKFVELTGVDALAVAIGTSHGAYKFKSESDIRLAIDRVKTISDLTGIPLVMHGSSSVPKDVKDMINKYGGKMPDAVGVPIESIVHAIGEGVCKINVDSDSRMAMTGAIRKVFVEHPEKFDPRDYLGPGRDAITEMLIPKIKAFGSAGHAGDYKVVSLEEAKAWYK
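Giardia FBPA (40 nM reagent) was preincubated 10 min at RT with compound (up to 57.5 uM final), then substrate plus GAPDH/TPI/NAD/arsenate coupling system with diaphorase/resazurin was added; resorufin fluorescence (525/598 nm) was read after 20 min.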
Cruzain noTriton: blocks cruzain activity in detergent-free assay; purified cruzain, Z-FR-AMC fluorescence, no detergent; Potency, µM, for the others: max response, negative = inhibition, actives largely listed as inhibitors; 200,000 compounds, 2.3% hits; P25779;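 note: plate controls were enzyme without inhibitor for no effect and buffer without enzyme for full effect; nearly all actives have a fitted effect of over 40% in size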
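Purified cruzain at 1.5 nM, pre-incubated 15 min with compound at room temperature in 100 mM sodium acetate pH 5.5, 5 mM DTT, 0.00005% Triton X-100. Reaction started with 2 uM Z-FR-AMC; AMC fluorescence increase over 60 s gives rate.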
Active calls of the source: *; ? = inconclusive; nt = no result given; [ ] = remark or other dose. The sample as a whole holds a higher share of hits than the screen did. Calls come from the whole dose curve; as a rule, active = well fitted curve in the direction sought with a large enough effect; inconclusive = small, poorly fitted or top-dose-only effect, or another doubt; inactive = no such curve, though single readings can be large; an effect the other way counts as inactive or inconclusive. Unless noted, % is set by controls: 0 for no effect and ±100 for the full control effect; potency is the fitted concentration of half-maximal effect.

SMILES | Cruzain Triton | FBPA Giardia inh | Cruzain noTriton
CC[C@@H](C)[C@@H](C(=O)Nc1ccc(C)cc1)N1Cc2ccccc2C1=O | -3% | nt | 12%
COc1cccc(-c2cc(C(=O)Nc3ccc(Br)c(C)c3)[nH]n2)c1 | -1% | nt | 13µM*
Cc1ccc(NC(=O)CN(C)S(=O)(=O)c2cccc3cccnc23)cc1 | 1% | 2% | -11%
O=C(C1=NN(c2ccccc2)C2C(=O)N(c3ccccc3)C(=O)C12)c1ccccc1 (stereo not given) | -4% | -3% | -23%
CCCCN(CC)CCCn1cnc2c([nH]c3ccc(Cl)cc32)c1=O | -1% | nt | 4%
O=C(C1=C[C@@H]2[C@H]3C(=O)N(c4ccc(Cl)cc4)C(=O)[C@H]3[C@@H](C(=O)c3ccc(Cl)cc3)N2C=C1)c1ccccc1 | -6% | -16% | 7.9µM*
Cc1ccc2nc(C3CCCN(C(=S)Nc4cccc(C)c4C)C3)[nH]c2c1 (stereo not given) | 14µM* | -4% | 16µM*
O=C(Cc1csc(N2CCOCC2)n1)N/N=C/c1ccc(O)c(O)c1O | nt | 7.9µM* | nt
Cc1cc(O)c(C=O)c2c1C(=O)Oc1c(COC(=O)/C=C/C(=O)O)c(O)c(C(=O)O)c(C)c1O2 | 2% | ? | 11%
O=C(NCCN1CCOCC1)C1(C(F)(F)F)CC(CCCO)CCCO1 (stereo not given) | nt | 6% | nt
COC(=O)N1C2=C(c3ccccc3[C@@H]1CC(=O)Nc1ccc3cc4ccccc4cc3c1)[C@@H]1C(=O)N(c3ccccc3)C(=O)[C@@H]1[C@H](C)C2 | nt | -3%[12.9 µM] | nt
O=c1cc(O)n(C2CCCCCC2)c(=O)[nH]1 | nt | -10% | nt
CN1CCN(C(=S)NC(=O)c2ccc(C(C)(C)C)cc2)CC1 | -1% | -19% | -4%
CC(=O)Nc1ccc(NC(=O)CSc2nnc3c4ccccc4n(C)c3n2)cc1 | nt | 2% | nt
C[C@H](NC(=O)OC(C)(C)C)c1nnc(SCc2ccc(Cl)cc2Cl)o1 | -8% | nt | 19%
O=C1c2cccc([N+](=O)[O-])c2C(=O)N1CCO | nt | 6% | nt
O=C(Nc1ccc(N2CCCC2)c(Cl)c1)c1cccc(-c2cc3ccccc3oc2=O)c1 | -2% | 0% | 4µM*
O=C(CSc1nnc(-c2ccc(F)cc2)c2ccccc12)Nc1ccccc1Cl | -5% | 13% | 16µM*
Cc1cc(C(C)(C)C)ccc1OCCn1ccnc1 | -1% | -27% | 2%
CC(=O)COC(=O)CNC(=O)c1ccc(Br)cc1 | -24% | 1% | -24%
Cc1nc(NC(=O)c2ccccc2)sc1-c1csc(NCc2ccco2)n1 | 5% | -9% | 16µM*
COc1cc(/C=N/NC(N)=S)ccc1OCC(=O)Nc1ccc(C)cc1 | 2.5µM* | 12% | ?
COc1ccc2nc(NC(=O)CCc3nc(-c4ccccc4F)no3)sc2c1 | 0% | 1% | 7.9µM*
CCOCCCNC(=O)C(c1ccc(Cl)cc1)N(Cc1ccc2c(c1)OCO2)C(=O)c1ccccc1O (stereo not given) | -2% | nt | ?
COc1ccccc1NC(=O)C1=C(C)Nc2c(C(=O)Nc3cccc(C)c3)cnn2C1c1ccccc1Cl (stereo not given) | -6% | nt | 25µM*
SMILES | Cruzain Triton | FBPA Giardia inh | Cruzain noTriton
CCOC(=O)N1CCN(c2ccnc3cc(Cl)ccc23)CC1 | nt | -1% | nt
COc1ccc(-c2nc3c(c4c2C[C@H](c2ccccc2)OC4)CN(C(=O)NCc2ccco2)CC3)c(C)c1 | nt | 3%[12.9 µM] | nt
COc1ccc(C2C(C#N)=C(N)Oc3c2ccc2cccnc32)cc1OC (stereo not given) | nt | -4% | nt
CS(=O)(=O)Nc1ccc(Nc2c3ccccc3nc3ccccc23)cc1 | 0% | nt | -7%
CC1(C)O[C@@H]2O[C@H]([C@H](O)CO/N=C3/[C@H]4O[C@@H]4[C@@H](O)[C@H]4[C@H]3CCn3c(=O)n(-c5ccccc5)c(=O)n34)[C@@H](O)[C@@H]2O1 | nt | -1%[12.9 µM] | nt
COc1ccc(NC(=O)Nc2sc3nc4n(c(=O)c3c2C)CCC(C)CC4)cc1OC (stereo not given) | -3% | nt | ?
O=C(NCCc1ccc(Cl)cc1)c1cc(-c2ccc(Cl)cc2)n[nH]1 | -1% | nt | ?
CCN(CC)C(=O)c1sc2[nH]c(=S)n(-c3ccccc3)c(=O)c2c1C | -5% | ? | -13%
CCN(CC)c1ccc(C(=O)NCc2ccc3c(c2)CCN3C(=O)c2ccc(F)cc2)cc1 | -2% | nt | -18%
Cc1ccc(N2CCN(S(=O)(=O)c3ccc4[nH]c5c(c4c3)CCCCC5)CC2)c(C)c1 | 3% | nt | 3.2µM*
Cc1ccc(NC(=O)COC(=O)CNC(=O)c2ccc3ccccc3c2)c([N+](=O)[O-])c1 | 7.1µM* | -2% | 3.2µM*
CC(=O)N[C@@H]1CCSC1=O | 2% | 5%[21.7 µM] | -5%
CCCCNC(=O)Oc1cc(CCl)on1 | nt | -4% | nt
CCSc1nnc(NC(=O)c2ccccc2)s1 | -2% | -18% | 5%
COc1ccc(S(=O)(=O)c2c(Nc3cccc(C)c3C)sc(C(=O)c3ccccc3)c2N)cc1 | -3% | nt | 6.3µM*
CCOc1ccc(NC(=O)/C=C/c2ccc(OC)cc2)c([N+](=O)[O-])c1 | 14µM* | 17% | 4µM*
COc1ccc(CNCc2c(C(=O)O)c(C)n(Cc3ccccc3C)c2C)c(OC)c1 | 3% | nt | -1%
COc1ccc(OCC(=O)Nc2ccc(C(=O)Nc3ccccc3C(=O)O)cc2)cc1 | nt | -6% | nt
CCCCc1nc2c(c3c1C[C@H](C)OC3)CN(C(=O)N[C@H](C(=O)OC)C(C)C)CC2 | nt | 1%[12.9 µM] | nt
CCOc1ccc(NS(=O)(=O)c2ccc3[nH]c4c(c3c2)CCCCC4)cc1 | -14% | nt | -15%
CCN(c1ccccc1)S(=O)(=O)c1ccc(Cl)c(NC(=O)CSc2ncn[nH]2)c1 | -8% | 10% | -6%
COc1ccc(-c2noc(CSc3nnc(Cc4ccccc4)n3-c3ccc(F)cc3)n2)cc1 | -7% | nt | 3%
CCOc1ccccc1C(=O)N(Cc1cc(OC)c(OC)c(OC)c1)c1ccccn1 | -2% | nt | 1%
Oc1c(C(O)(c2ccccc2)c2ccc3ccccc3c2O)ccc2ccccc12 | -2% | nt | ?
CCCCCCCCCCOc1cc(OCCCCCCCCCC)cc(N(CC(=O)O)CC(=O)O)c1 | nt | -4% | nt
SMILES | Cruzain Triton | FBPA Giardia inh | Cruzain noTriton
CCOC(=O)C1CCN(Cc2ccc(OC)cc2OC)CC1 | 8% | ? | -9%
CCCCCC(=O)Nc1nc(C)c(-c2csc(Nc3cc(Cl)ccc3OC)n2)s1 | 0% | -2% | 3.2µM*
COc1cccc2c1C(=O)c1c(O)c3c(c(O)c1C2=O)C[C@](O)(/C(C)=N\O)C[C@@H]3O[C@H]1C[C@H](N)[C@@H](O)[C@H](C)O1 | -7% | nt | -13%
O=S(=O)(Nc1nc2ccccc2nc1N1CCN(c2ccccc2)CC1)c1ccc(F)cc1 | -3% | 8% | 32µM*
CN(C)c1ccc([C@@H]2[C@@H]([N+](=O)[O-])[C@H]3C=Cc4ccccc4N3[C@H]2C(=O)c2ccc(Cl)cc2)cc1 | -5% | -14% | 7.9µM*
O=C(Nc1ccc(NC(=O)C23CC4CC(CC(C4)C2)C3)cc1)c1cc(F)c(F)cc1Cl | 6% | -3% | 25µM*
COc1ccc(OC)c(-c2nc3c(C#N)c[nH]n3c2NC2CCCCC2)c1 | -4% | nt | ?
Cc1ccc(NC(=O)c2cnc(SCC(=O)N3CCOCC3)n(C)c2=O)cc1C | 0% | nt | 8%
CSc1nnc2c3cc(C)ccc3n(Cc3ccccc3)c2n1 | ? | -4% | 25µM*
